A short description of experiment [1]: qHTS assay for small molecule agonists of the p53 signaling pathway - cell viability (AID 651633; calls by dose curve; further: nearly all actives have a fitted effect of over 30% in size; further: potency means the concentration at half of the fitted maximal effect). Put shortly:
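p53RE-bla cells, seeded at 4,000 per well and rested 5 h at 37 C/5% CO2, received compounds in DMSO for 16 h at 37 C. CellTiter-Glo was then added, and luminescence was read after 30 min at room temperature to gauge cytotoxicity.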

Experiment [2] is described as follows: qHTS assay to test for compound auto fluorescence at 460 nm (blue) in HEK293 cells (AID 720678). In short, it runs like this:
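Intrinsic compound fluorescence is recorded in live HEK293 cultures after overnight incubation at 37C, 5% CO2, using excitation 405 nm and emission 460 nm. Values are referenced to triamterene.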
For orientation: qHTS replaces the single test concentration by a dilution series.

Experiment [3] can be described thus: qHTS assay to test for compound auto fluorescence at 590 nm (red) in HEK293 cells (AID 720679). Put shortly: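 Red autofluorescence, HEK293 cells: 2,000 cells/well; attach 4-5 hr 37C; add 23 nL cpd or DMSO; incubate o/n 37C 5% CO2; read Ex540/Em590; Rose Bengal sodium reference.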
Experiment [4] is described as follows: qHTS assay to test for compound auto fluorescence at 535 nm (green) in HEK293 cells (AID 720680).
The nature of experiment [5]: qHTS assay to test for compound auto fluorescence at 590 nm (red) in HepG2 cell free culture (AID 720684). In short, it runs like this: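 Ex 540 / Em 590 nm read of compound in cell-free MEM (10% FBS). Rose Bengal sodium reference.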
Experiment [6] has as its target Glucocorticoid receptor (Homo sapiens) (UniProt P04150). In words: qHTS assay to identify small molecule agonists of the glucocorticoid receptor (GR) signaling pathway (AID 720691; active means well fitted activation curve with a large enough effect in the signal ratio in the repeat runs, not every such curve was filed as active; inconclusive means weak or mixed curves, or effect the other way; inactive means no such curve, though single readings can be large or run the other way; the % refers to the signal ratio). Put shortly: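 HeLa GR-bla reporter line; cells pre-incubated 4 h, compound in DMSO 18 h at 37 C; LiveBLAzer B/G FRET substrate 2 h RT; fluorescence intensity read-out.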
Experiment [7] can be described thus: qHTS assay to identify small molecule antagonists of the androgen receptor (AR) signaling pathway - cell viability counter screen (AID 743033; further: nearly all actives have a fitted effect of over 45% in size; further: potency means the concentration at half of the fitted maximal effect).
The nature of experiment [8]: qHTS assay to identify small molecule antagonists of the androgen receptor (AR) signaling pathway using the MDA cell line - cell viability counter screen (AID 743041; further: nearly all actives have a fitted effect of over 45% in size; further: potency means the concentration at half of the fitted maximal effect). In short, it runs like this:
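In this qHTS counter assay, fluorescence intensity after CellTiter-Fluor addition indicated viability of MDA-kb2 AR-luc cells given compounds and R1881 for 16 h at 37C.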

Experiment [9] in a line: qHTS assay to identify small molecule antagonists of the thyroid receptor (TR) signaling pathway - cell viability counter screen (AID 743064). Further: nearly all actives have a fitted effect of over 50% in size. Further: potency means the concentration at half of the fitted maximal effect. In short, it runs like this: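 Counter screen for cytotoxicity: compound plus T3 (1 nM final) on GH3.TRE-Luc cells, 23.5 h at 37 °C, then fluorescence viability readout with CellTiter-Fluor.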
Experiment [10] addresses Estrogen receptor (Homo sapiens) (UniProt P03372). In words: qHTS assay to identify small molecule agonists of the estrogen receptor alpha (ER-alpha) signaling pathway (AID 743075; calls by dose curve;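 further: HEK293 GripTite cells with ER-alpha and UAS-driven beta-lactamase reporter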; further: potency means the concentration at half of the fitted maximal effect).
For experiment [11] the target is unchanged. Briefly: qHTS assay to identify small molecule agonists of the estrogen receptor alpha (ER-alpha) signaling pathway using the BG1 cell line (AID 743079). Further: nearly all actives have a fitted effect of over 20% in size. Further: potency means the concentration at half of the fitted maximal effect.
The nature of experiment [12]: qHTS assay to identify small molecule antagonists of the estrogen receptor alpha (ER-alpha) signaling pathway using the BG1 cell line (AID 743080; calls by dose curve;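 further: BG1 cells stimulated with 17beta-estradiol alongside compound; series mostly up to about 70 µM; nearly all actives have a fitted effect of over 25% in size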). In short, it runs like this: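 Readout is ONE-Glo luminescence, taken 30 min at room temperature after reagent addition, preceded by a CellTiter-Fluor viability read; BG1-Luc-4E2 cells had received compound and 17beta-estradiol for 21.5 h at 37 C.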

The nature of experiment [13]: qHTS assay to identify small molecule that activate the aryl hydrocarbon receptor (AhR) signaling pathway - cell viability counter screen (AID 743086). Further: nearly all actives have a fitted effect of over 45% in size. Further: potency means the concentration at half of the fitted maximal effect. In short, it runs like this: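 HepG2-AhR-luc (HG2L7.5c1) cells, 4000/well, were preincubated 5 h at 37C, exposed to compound in qHTS format for 24 hr at 37C, then given CellTiter-Fluor for 30 min; viability was read as fluorescence in the reporter wells.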

Experiment [14] addresses Nuclear receptor subfamily 1 group I member 2 (Rattus norvegicus) (UniProt Q9R1A7). Briefly: Rat pregnane X receptor (rPXR) activation by small molecules, qHTS assay (AID 1346983). Further: nearly all actives have a fitted effect of over 20% in size. The conditions noted are these: rPXR luciferase reporter cells, One-Glo luminescence, 24 h; max activation: stronger effect = higher value. Put shortly: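 Cell-based rPXR luciferase reporter assay, 2,000 cells per well, rested 5hr at 37 C before compound addition in DMSO, then 24 hr at 37 C. One-Glo reagent was added and luminescence read after 30 min at room temperature.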

The target of experiment [15] is Nuclear receptor subfamily 1 group I member 2 (Homo sapiens) (UniProt O75469). Briefly: CYP3A4 induction through human pregnane X receptor (PXR) by small molecules, qHTS assay (AID 1346984). Further: nearly all actives have a fitted effect of over 40% in size. Put shortly: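 HepG2-derived DPX-2 line carrying PXR plus a CYP3A4-promoter luciferase reporter; cells plated 5 hr, compound-exposed 24 hr at 37C. CYP3A4 activity probed with 3uM (final) Luciferin-IPA for 3hr, then luciferase read after One-Glo.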

Experiment [16] shares this target. Briefly: Human pregnane X receptor (PXR) activation by small molecules, qHTS assay (AID 1346985). Further: nearly all actives have a fitted effect of over 40% in size. Put shortly:
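DPX-2 cells (HepG2 co-transfected with a PXR response element and a CYP3A4-promoter luciferase construct) were seeded at 2,000 per well, rested 5 hr at 37C, then exposed to DMSO-dissolved compounds for 24 hr. Activation was read as luciferase luminescence.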

Experiment [17] in a line: qHTS assay for small molecule agonists of the p53 signaling pathway (AID 651631; calls by dose curve; further: nearly all actives have a fitted effect of over 15% in size; further: potency means the concentration at half of the fitted maximal effect). In short, it runs like this: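 Stably transfected HCT-116 cells (beta-lactamase behind p53 response elements) get compounds after a 5 h settling period; 16 h later at 37 °C, FRET substrate is loaded and fluorescence read after 2 h.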
Experiment [18] can be described thus: qHTS assay for identifying genotoxic compounds that show differential cytotoxicity against isogenic chicken DT40 cell lines with known DNA damage response pathways - wild type cell line (AID 743012). Further: nearly all actives have a fitted effect of over 60% in size. Further: potency means the concentration at half of the fitted maximal effect. In short, it runs like this: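 CellTiter-Glo luminescence readout of viability in wild type DT40 cells after 40 h compound exposure at 37 C/5% CO2; 300 cells/well; reagent incubated 30 min at room temperature before reading.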

The nature of experiment [19]: qHTS assay for identifying genotoxic compounds that show differential cytotoxicity against isogenic chicken DT40 cell lines with known DNA damage response pathways - Rev3 mutant cell line (AID 743014). Further: nearly all actives have a fitted effect of over 55% in size. Further: potency means the concentration at half of the fitted maximal effect.
The target in experiment [20] is Peroxisome proliferator-activated receptor gamma (Homo sapiens) (UniProt P37231). In words: qHTS assay to identify small molecule agonists of the peroxisome proliferator-activated receptor gamma (PPARg) signaling pathway (AID 743094; active means well fitted activation curve with a large enough effect in the signal ratio in the repeat runs, not every such curve was filed as active; inconclusive means weak or mixed curves, or effect the other way; inactive means no such curve, though single readings can be large or run the other way; the % refers to the signal ratio). Put shortly:
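HEK293H PPARg-bla cells, 5 h settle at 37C/5% CO2; compound (DMSO) 17 h, 37C; B/G FRET substrate 1 h RT; fluorescence intensity read-out. qHTS format.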

“And” between values parts separate entries of the source, which are not always exact repeats. Identical values can stand only once. Values without a mark were called inactive. The source made the active and inactive calls. Unless noted, the call rests on the fitted dose curve; in most records, active means well fitted curve in the direction sought with a large enough effect in the repeat runs; inconclusive means weak or mixed curves; inactive means no such curve, though single readings can be large; an effect the other way counts as inactive or inconclusive.
On the % scale 0 is the no-effect control and ±100 the full control effect.

Sequence of Nuclear receptor subfamily 1 group I member 2 (Rattus norvegicus) (Q9R1A7 whole entry, looked up): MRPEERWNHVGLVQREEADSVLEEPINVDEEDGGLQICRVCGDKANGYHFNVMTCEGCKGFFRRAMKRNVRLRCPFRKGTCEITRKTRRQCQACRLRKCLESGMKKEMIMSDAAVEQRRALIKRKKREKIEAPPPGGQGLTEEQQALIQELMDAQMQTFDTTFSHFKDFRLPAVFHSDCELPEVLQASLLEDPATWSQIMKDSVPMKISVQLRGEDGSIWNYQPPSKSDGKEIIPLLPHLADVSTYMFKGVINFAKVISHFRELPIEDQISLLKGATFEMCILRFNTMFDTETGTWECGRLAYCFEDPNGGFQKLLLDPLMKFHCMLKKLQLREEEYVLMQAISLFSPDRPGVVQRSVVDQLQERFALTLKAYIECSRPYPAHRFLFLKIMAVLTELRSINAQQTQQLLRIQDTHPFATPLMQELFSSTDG
Sequence of Glucocorticoid receptor (Homo sapiens) (P04150 whole entry, looked up): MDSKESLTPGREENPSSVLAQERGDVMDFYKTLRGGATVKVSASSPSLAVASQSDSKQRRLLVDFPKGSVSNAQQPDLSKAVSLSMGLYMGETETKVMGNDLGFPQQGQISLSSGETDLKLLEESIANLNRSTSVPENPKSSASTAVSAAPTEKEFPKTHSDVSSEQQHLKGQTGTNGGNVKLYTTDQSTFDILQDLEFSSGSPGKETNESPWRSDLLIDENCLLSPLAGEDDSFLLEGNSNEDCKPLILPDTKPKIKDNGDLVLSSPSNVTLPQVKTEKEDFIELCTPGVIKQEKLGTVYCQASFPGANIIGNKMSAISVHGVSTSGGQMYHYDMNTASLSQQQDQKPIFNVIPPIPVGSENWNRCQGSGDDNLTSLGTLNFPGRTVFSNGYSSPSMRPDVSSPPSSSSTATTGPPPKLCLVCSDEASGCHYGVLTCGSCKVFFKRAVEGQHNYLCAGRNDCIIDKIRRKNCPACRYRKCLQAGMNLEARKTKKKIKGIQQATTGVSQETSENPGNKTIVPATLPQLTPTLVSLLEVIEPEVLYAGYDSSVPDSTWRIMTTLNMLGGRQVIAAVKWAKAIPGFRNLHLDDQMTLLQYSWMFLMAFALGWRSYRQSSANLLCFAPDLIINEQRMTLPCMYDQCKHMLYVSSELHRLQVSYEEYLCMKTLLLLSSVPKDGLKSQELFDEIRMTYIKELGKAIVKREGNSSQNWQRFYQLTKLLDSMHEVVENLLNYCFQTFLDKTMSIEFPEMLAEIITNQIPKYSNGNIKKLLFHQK
Sequence of Peroxisome proliferator-activated receptor gamma (Homo sapiens) (P37231 whole entry, looked up): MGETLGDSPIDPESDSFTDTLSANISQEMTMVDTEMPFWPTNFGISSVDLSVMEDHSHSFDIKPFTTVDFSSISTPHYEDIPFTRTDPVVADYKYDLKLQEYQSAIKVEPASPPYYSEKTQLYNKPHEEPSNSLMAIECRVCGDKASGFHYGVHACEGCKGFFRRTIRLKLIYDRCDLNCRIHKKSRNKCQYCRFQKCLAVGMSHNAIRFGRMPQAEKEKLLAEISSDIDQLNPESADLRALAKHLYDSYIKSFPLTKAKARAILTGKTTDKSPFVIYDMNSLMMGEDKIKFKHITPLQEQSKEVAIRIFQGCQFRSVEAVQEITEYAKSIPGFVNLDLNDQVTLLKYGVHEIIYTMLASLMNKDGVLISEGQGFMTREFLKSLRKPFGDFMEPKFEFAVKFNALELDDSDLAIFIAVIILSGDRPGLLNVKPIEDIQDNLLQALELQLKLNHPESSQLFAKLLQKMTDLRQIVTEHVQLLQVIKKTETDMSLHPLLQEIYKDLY
Sequence of Estrogen receptor (Homo sapiens) (P03372 whole entry, looked up): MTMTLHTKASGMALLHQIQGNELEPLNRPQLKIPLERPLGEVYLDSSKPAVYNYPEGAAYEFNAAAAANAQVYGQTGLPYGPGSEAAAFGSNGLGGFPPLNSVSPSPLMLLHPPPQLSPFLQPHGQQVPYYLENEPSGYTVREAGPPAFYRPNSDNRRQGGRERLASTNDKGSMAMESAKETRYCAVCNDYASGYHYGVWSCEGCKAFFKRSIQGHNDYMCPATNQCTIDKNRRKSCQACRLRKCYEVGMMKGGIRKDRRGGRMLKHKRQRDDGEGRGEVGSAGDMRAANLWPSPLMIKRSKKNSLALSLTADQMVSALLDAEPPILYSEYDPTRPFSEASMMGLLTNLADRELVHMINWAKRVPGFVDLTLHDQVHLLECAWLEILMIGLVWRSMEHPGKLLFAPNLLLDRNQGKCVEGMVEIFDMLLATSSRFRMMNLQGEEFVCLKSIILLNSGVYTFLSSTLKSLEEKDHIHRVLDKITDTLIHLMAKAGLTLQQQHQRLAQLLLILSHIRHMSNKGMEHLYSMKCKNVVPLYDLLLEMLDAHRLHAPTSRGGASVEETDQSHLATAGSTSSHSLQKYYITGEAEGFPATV

For `CNc1ccc(C(=O)CC(O)CCC(C)C2OC(=O)CC(O)CC(=O)CC(O)CC(O)CC(O)CC(O)CC3(O)CC(O)C(C(=O)OC)C(CC(O[C@@H]4O[C@H](C)[C@@H](O)[C@H](N)[C@@H]4O)/C=C/C=C/C=C/C=C/C=C/C=C/C=C/C2C)O3)cc1` (some centres undefined), the Potency result in experiment [1], in experiment [2], in [4], in [6], in [7] and in experiment [8] was “inactive” throughout. Besides, the Potency result in [9], in [10], in experiment [11], in experiment [12], in [13] and in experiment [15] was “inactive” each time. In addition, in experiment [16], the Potency result is “inactive”. The compound was called inactive in experiment [3] and in [5]. In experiment [14], the max activation is -1.47%.
Consider `Oc1cc[c]([Hg][Cl])cc1`, for which the Potency in [17] was 23.7 µM (active); in experiment [1] it was 9.44 µM (active) and 16.8 µM (active); in [18], 422 nM (active) and 596 nM (active); in experiment [19], 750 nM (active) and 841 nM (active); in experiment [7], 7.56 µM (active) and 19 µM (active); in experiment [8], 11.9 µM (active) and 13.3 µM (active). Also, the Potency in experiment [9] is 596 nM (active) and 841 nM (active); in [10], 21.3 µM [inconclusive] (active); in [13], 13.3 µM (active). Also, the Potency entry in experiment [2], in experiment [4] and in experiment [15] was “inactive” throughout. Also, the result in [5] was inactive. Moreover, in experiment [14], the max activation was -21.4%.
Turning to `COC([CH2][Hg])CNC(=O)c1ccccc1OCC(=O)O` (centres undefined), the Potency entry in experiment [1], in experiment [4], in experiment [6], in [7], in [8] and in [9] was “inactive” each time. The Potency result in [10], in experiment [11], in [12], in experiment [13], in [15] and in experiment [16] was “inactive” throughout. Also, the result in experiment [3] was inactive. Also, the Potency in experiment [18] is 1.68 µM (active). Moreover, in experiment [14], the max activation is 7.87%.
In the case of `C[N+]1(C)CCCCC1COC(=O)C(O)(c1ccccc1)c1ccccc1` (centres undefined), the Potency entry in [1], in experiment [2], in [4], in [6], in experiment [18] and in experiment [7] was “inactive” throughout. The Potency result in [8], in [15] and in [16] was “inactive” each time. In addition, the compound was called inactive in experiment [3] and in experiment [5]. The max activation in [14] was 2.59%.
Consider `NC1=NC(=O)N2CC12` (centres undefined), for which the Potency entry in [2], in experiment [4], in [18], in experiment [19], in [8] and in experiment [9] was “inactive” in each case. Besides, the Potency entry in experiment [10], in experiment [11], in [12], in [20], in [15] and in experiment [16] was “inactive” throughout. The result in experiment [3] and in [5] was inactive. Further, the max activation in experiment [14] was -1.23%.
For `O=C1CCO1`, the Potency result in experiment [1], in experiment [2], in [4], in experiment [6], in experiment [19] and in experiment [7] was “inactive” throughout. For the same compound, the Potency entry in experiment [8], in experiment [9], in experiment [10], in experiment [11], in experiment [12] and in experiment [13] was “inactive” each time. Also, the Potency result in experiment [20], in [15] and in experiment [16] was “inactive” in each case. The compound was classed as inactive in experiment [5]. Further, the max activation in [14] is -0.633%.
`CN1[C@H]2CC[C@@H]1[C@@H](C(=O)O)[C@@H](OC(=O)c1ccccc1)C2`: the Potency result in [2], in experiment [4], in experiment [18], in [19], in experiment [7] and in experiment [9] was “inactive” throughout. In addition, the Potency entry in [10], in experiment [11], in experiment [12], in experiment [13], in experiment [20] and in experiment [15] was “inactive” in each case. The Potency entry in experiment [16] is “inactive”. For the same compound, the call in experiment [3] was inactive. In addition, the max activation in experiment [14] was -2.75%.
As for `CC(=O)[C@H]1CC[C@H]2[C@@H]3CC[C@@H]4C[C@H](O)CC[C@]4(C)[C@H]3CC[C@]12C`, the Potency entry in experiment [17], in [2], in experiment [4], in experiment [6], in experiment [18] and in experiment [7] was “inactive” each time. Also, the Potency result in [8], in experiment [13], in [20], in experiment [15] and in experiment [16] was “inactive” throughout. In experiment [3], the outcome was inactive. In addition, the figures for the Potency in experiment [10] and in [11] were 26.8 µM [activator] (active) and 29.8 µM (active), respectively. Besides, the max activation in experiment [14] was 6.21%.
